# This is a sample that favours compounds with a hit; in the whole collection about 0.81% have one here.
# IDE cell activ = human IDE activators in live cells, primary screen, fluorescence polarization, HEK cells, FAbeta-B substrate; Insulin-degrading enzyme (Homo sapiens), P14735; activation, % at 5.96 µM; 0.073% of 340,000 active; FAbeta-B cleavage; 0% vehicle, 100% cell-free pure enzyme wells;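 active = activation above the mean of all tested compounds plus 3 SD, set per screening campaign, cut at about 17% in these data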
# IDE cell inh = human IDE inhibitors in live cells, primary screen, fluorescence polarization, HEK cells, FAbetaB substrate | Insulin-degrading enzyme (Homo sapiens), P14735 | 0.41% of 320,000 active | FAbetaB cleavage | inhibition, % at 5.59 µM;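 active = percent inhibition above the average of all tested compounds plus 3 SD, set per screening campaign, cut at about 16% in these data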;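 also: IDE supplied by intact live HEK cells; FP after avidin binding of uncleaved biotin substrate so inhibition keeps polarization high; 0% = DMSO wells and 100% = 60 µM reference IDE inhibitor Ii1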
# RTF Ca sens act = cardiac RTF calcium sensitivity activators, primary screen, biochemical, IANBD-TnC fluorescence, EC20 calcium; IANBD-labeled TnC RTF fluorescence at EC20 calcium; 0% EC20 calcium, 100% full calcium; Troponin I, cardiac muscle (Homo sapiens) + Troponin T, cardiac muscle (Homo sapiens) + …; activation, % at 7.2 µM; AID 493008, 2010; 0.24% of 340,000 active;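 active = activation above the mean over all tested compounds plus 3 SD, cut at about 30% in these data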;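 also: rise in fluorescence read as greater calcium sensitivity of cardiac thin filaments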
# Keap1 Nrf2 FP = Keap1-Nrf2 protein-protein interaction inhibitors, primary screen, biochemical, fluorescence polarization, single point. Kelch-like ECH-associated protein 1 (Homo sapiens), Q14145. Keap1 Kelch-Nrf2 peptide fluorescence polarization, 1536-well. inhibition, % at 9.4 µM. 0.15% of 340,000 active; in the data active = inhibition above about 12%;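 also: human Keap1 Kelch domain with fluorescein labeled Nrf2 9mer peptide probe; 0% = neutral control wells and 100% = peptide positive control; higher means more block of Keap1 binding to Nrf2 peptide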
# Cardiac RTF inh = cardiac RTF calcium sensitivity inhibitors, primary screen, biochemical, IANBD-TnC fluorescence, EC70 calcium. IANBD-labeled cardiac RTF, Ca2+ fluorescence. inhibition, % at 7.15 µM. 0.12% of 340,000 active;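 active = inhibition above the mean inhibition of all tested compounds plus 3 SD, cut at about 17% in these data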;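 also: assay run at fixed EC70 calcium of 1.6 mM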
# C-LANA FP = inhibitors of KSHV C-LANA binding to DNA, primary screen, biochemical, fluorescence polarization, FAM-LBS DNA, MBP-C-LANA, single point; 0.078% of 340,000 active; AID 504423, 2011; Kaposi's sarcoma herpesvirus LANA C-terminal domain (residues 932-1162) DNA binding; inhibition, % at 9 µM;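 active = highest replicate inhibition at or above 60% at 9 µM, even if other replicates fall short; inactive = all replicates below 60% inhibition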;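 also: 0% = neutral control wells and 100% = 4 µM acridine orange control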
# IDE inh confirm = human IDE inhibitors in live cells, confirmation, fluorescence polarization, HEK cells, FAbetaB substrate. inhibition, % at 5.59 µM. FAbetaB cleavage. shares compounds with IDE cell inh. 51% of 1,200 active. AID 435028, 2010;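 active = mean inhibition across triplicate wells above the cutoff set by the earlier primary insulin-degrading enzyme screen, cut at about 16% in these data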;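 also: 0% = DMSO wells and 100% = 60 µM reference IDE inhibitor Ii1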
# HEK293 tox = cytotoxicity in HEK cells, cytotoxicity control for IDE inhibitor project, cell-based, luminescence; 28% of 1,200 active; inhibition, % at 5.59 µM; HEK293 cytotoxicity, ATP luminescence; shares compounds with IDE cell inh; in the data active = inhibition above about 22%;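 also: 0% = vehicle wells and 100% = reference cytotoxic drug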
# IDE FP artifact = fluorescent or optically active artefacts, dose response, artefact control for IDE inhibitor project, biochemical, fluorescence polarization | shares compounds with IDE cell inh | FP counterscreen for fluorescent artifacts, IDE probe project | IC50, µM | 30 tested, under 10 active | AID 588718, 2011; call rule not given here
# An asterisk follows results filed as active; i = inactive; / = not tested or not shown.
SMILES,IDE cell activ,IDE cell inh,RTF Ca sens act,Keap1 Nrf2 FP,Cardiac RTF inh,C-LANA FP,IDE inh confirm,HEK293 tox,others
Cc1csc2ncnc(NNC(=O)c3ccc(Cl)cc3)c12,-1,17*,2,-3,-2,0,5,34*,
COc1ccc2nc(N3CCN(C(=O)c4ccc5ncsc5c4)CC3)sc2c1,-20,17*,-1,-3,-6,-3,11,30*,
Cc1c(CCC(=O)NCCCn2ccnc2)c(=O)oc2cc3oc4c(c3cc12)CCCC4,-50,56*,-4,-4,1,-2,33*,22,IDE FP artifact=>55
O=C(CCCCl)Oc1ccc2cc(-c3ccc4ccccc4n3)c(=O)oc2c1,-49,37*,2,1,-15,1,52*,4,
Cc1ccc(O)c(C(=O)c2cnc3c(c2)c(=O)n(C)c(=O)n3C)c1,/,0,/,-1,/,1,/,/,
COCCN1C(=O)/C(=C/c2ccc(N3CCCC3)cc2C)SC1=S,-25,49*,69*,-4,-76,0,57*,15,
C=CCN1C(=O)/C(=C\c2ccc(OC(=O)c3ccco3)c(OC)c2)SC1=S,-77,32*,1,1,2,1,143*,11,
O=C1/C(=C\c2c(NCCOCCO)nc3ccccn3c2=O)SC(=S)N1Cc1ccco1,-69,99*,40*,0,-59,0,80*,15,
COC(=O)C1C2CC3c4[nH]c5cc(OC)ccc5c4CCN3CC2CC(O)C1OC (stereo not drawn),-1,/,5,-1,-8,13,/,/,
CC(OC(=O)/C(C#N)=C/c1ccc(N(C)C)cc1)C(=O)NCc1ccco1 (stereo not drawn),-4,4,15,-1,-7,6,/,/,
CC(=O)c1ccc(O[C@@H]2O[C@H](CO)[C@@H](O)[C@H](O)[C@H]2O)cc1,/,6,/,/,/,/,/,/,
O=C(CSc1ccsc1[N+](=O)[O-])N1CCN(c2ccc(Cl)cc2)CC1,-12,25*,-11,0,-14,0,5,16,
CN1/C(=C\C=C2/SC(=S)NC2=O)C(C)(C)c2ccccc21,-132,116*,344*,-71,i,-59,152*,38*,
COc1cc(/C=C2\SC(=S)N(Nc3ccccc3)C2=O)ccc1O,-114,128*,11,-5,-28,-9,142*,9,
Cc1c(Cl)cccc1N=C(N)N=C(N)N,-1,1,-4,-1,8,1,/,/,
COc1ccccc1Oc1ccc(Oc2ccccc2OC)cc1,3,2,5,-2,4,-1,/,/,
COc1cc(/C=C2\SC(=N)N(c3ccc(F)cc3)C2=O)ccc1O,-14,26*,1,-6,-18,-2,19*,20,
CCCCNC(=O)N1CCN(c2ccnc3cc(Cl)ccc23)CC1,-18,19*,-2,-6,-3,0,11,18,
COc1ccc(/C=C2/S/C(=N/S(=O)(=O)Cc3ccccc3)NC2=O)cc1OC,-2,-1,2,4,3,1,/,/,
CC(=O)Nc1cccc(C(=O)/C=C/c2ccc(/C=C/C(=O)c3cccc(NC(C)=O)c3)cc2)c1,/,-1,/,/,/,/,/,/,
Cc1occc1C(=O)N/N=C/c1ccc(-c2ccccc2)cc1,-8,16*,-3,2,8,0,0,65*,
CCCC(=O)NC(Nc1cccc(C(F)(F)F)c1)C(Cl)(Cl)Cl (stereo not drawn),2,-1,-1,3,1,1,/,/,
Cc1ccc2c(c1C)NC(C(=O)O)C1CC=CC21 (stereo not drawn),3,4,-17,7,16,3,/,/,
Cn1c(SCc2nc3ccccc3[nH]2)nnc1-c1cccc(Cl)c1,/,/,/,/,/,/,/,/,IDE FP artifact=>55
C=CCN1C=CC(=CC=C(C#N)C#N)C=C1,-29,23*,44*,-118,-46,-30,41*,5,
SMILES,IDE cell activ,IDE cell inh,RTF Ca sens act,Keap1 Nrf2 FP,Cardiac RTF inh,C-LANA FP,IDE inh confirm,HEK293 tox,others
O=C(O)c1cccc(CN2C(=O)c3ccccc3C2=O)c1,3,-2,-14,1,-1,1,/,/,
C(=N\NC1=Nc2cccc3cccc1c23)/c1cccnc1,-17,23*,0,-5,-5,0,15,9,
CCOc1cc(/C=C2\SC(=S)N(Nc3ccccc3)C2=O)ccc1O,-78,53*,8,-4,-14,0,128*,7,
CN(C)c1ccc(/C=C2\SC(=O)N(CCc3nnc(N)s3)C2=O)cc1,-19,30*,23,-4,-36,-2,22*,14,
O=C1CCC[C@@H]2C[C@@]3(C[C@@H]4CCN1[C@H]24)Nc1cc(Cl)c(Cl)cc1NC3=NCc1ccccc1,0,/,7,-8,0,0,/,/,
O=C1C=CC(=O)N1CCCCCCN1C(=O)C=CC1=O,/,19*,/,/,/,/,4,124*,
C#CCOCCOCCOCCNc1nc(N2CCN(C(=O)[C@H]([C@@H](C)CC)n3cc([C@@H](N)CC(C)C)nn3)CC2)nc(N2CCN(C(=O)[C@H](Cc3ccc(O)cc3)n3cc([C@@H](N)C(C)CC)nn3)CC2)n1 (stereo partly drawn),1,16*,-2,-6,-6,-2,3,6,
COc1ccc(OC)c(/C=C2\SC(=S)N(Cc3cccnc3)C2=O)c1,-13,4,9,5,-15,2,/,/,
O=C1c2cccc3c(N4CCCCC4)ccc(c23)C(=O)N1c1ccccn1,-7,75*,9,0,-26,7,109*,21,
c1nnc(NC2=NCCC2)s1,7,-4,4,0,6,-1,/,/,
COc1cccc(C(=O)Nc2nc(-c3ccc(S(=O)(=O)N4CCOCC4)cc3)cs2)c1,-20,40*,-7,-1,6,-1,16,58*,

# Bioassay records (PubChem)
